In the library only some 0.86% were active in any assay of this set; here they are far more common.
APEX1 inh: qHTS Assay for Inhibitors of the Human Apurinic/apyrimidinic Endonuclease 1 (APE1) | Potency, µM (titrated, usually from 65.8 µM), without a hit: at the top dose activity change, negative = inhibition, most hits filed as inhibitors | AID 2517, 2012 | recombinant APE1, TAMRA/BHQ-2 abasic DNA cleavage fluorescence | 350,000 compounds, 0.35% hits | DNA repair nuclease/redox regulator APEX1 (Homo sapiens), P27695;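 also: plate controls were vehicle for no effect and reference inhibitor for full effect; nearly all actives have a fitted effect of over 55% in size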
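Measures dequenching upon AP-site incision of a 5'-TAMRA/3'-BHQ-2 THF-containing duplex, 50 nM; human APE1 0.75 nM after 15 min room-temperature exposure to compound; kinetic three-point read at one-minute spacing.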
FEN1 inh-1: qHTS Assay for the Inhibitors of Human Flap endonuclease 1 (FEN1); Potency, µM (series often up to 114 µM), without a hit: at the highest dose activity change, negative = inhibition, actives largely listed as inhibitors; Recombinant FEN1 flap cleavage, fluorescence, 15 min; 390,000 compounds, 0.35% hits; also: % is scaled to controls: 0 for no effect and ±100 for the full control effect; nearly all actives have a fitted effect of over 65% in size
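Nuclease activity of 10 nM FEN1 was measured after 15 min of room-temperature exposure to titrated compounds, by adding 50 nM flap substrate and reading plates at 0 and 15 min.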
GLS inh: qHTS for Inhibitors of Glutaminase (GLS); Glutaminase kidney isoform, mitochondrial (Homo sapiens), O94925; GLS enzymatic activity, qHTS titration; Potency, µM (top dose mostly 45.5 µM), without a hit: top-dose activity change, negative = inhibition, hits mostly inhibitors; 410,000 compounds, 0.21% hits; AID 624170, 2012; also: % is scaled to controls: 0 for no effect and ±100 for the full control effect
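Assay buffer: 45 mM KH2PO4 pH 8.2, 0.02% Tween-20. hKGA acts on L-glutamine (1 mM solution added); product glutamate is reported by an oxidase/peroxidase Amplex Red coupling, with fluorescence taken at baseline and 30 min.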
RECQ1 inh-1: qHTS Assay for Inhibitors of RecQ-Like Dna Helicase 1 (RECQ1); 240,000 compounds, 0.54% hits; Potency, µM (top dose mostly 57.3 µM), for inactives: top-dose activity, negative = inhibition, actives largely listed as inhibitors; RECQ1 DNA unwinding, red fluorescence kinetic read;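 also: plate controls were vehicle for no effect and no enzyme for full effect; nearly all actives have a fitted effect of over 30% in size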
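RECQ1T1 50 nM; forked duplex (20 bp + 30-nt ss tails) 200 nM, ATP 2 mM final; pH 8.0, 2 mM MgCl2, 2.5 ug/ml poly(dI-dC); 15 min compound preincubation; discontinuous kinetic read over 2 h at RT.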
PGK inhibitor: qHTS Assay to Find Inhibitors of Phosphoglycerate Kinase; PGK/GAPDH coupled, Kinase-Glo luminescence, 60 min; Potency, µM (doses to about 57.5 µM), inactives show at the highest dose activity change, negative = inhibition, most hits filed as inhibitors; 380,000 compounds, 0.043% hits; AID 602233, 2012; also: % is scaled to controls: 0 for no effect and ±100 for the full control effect; nearly all actives have a fitted effect of over 60% in size
Target sequence (P07378 whole entry, looked up): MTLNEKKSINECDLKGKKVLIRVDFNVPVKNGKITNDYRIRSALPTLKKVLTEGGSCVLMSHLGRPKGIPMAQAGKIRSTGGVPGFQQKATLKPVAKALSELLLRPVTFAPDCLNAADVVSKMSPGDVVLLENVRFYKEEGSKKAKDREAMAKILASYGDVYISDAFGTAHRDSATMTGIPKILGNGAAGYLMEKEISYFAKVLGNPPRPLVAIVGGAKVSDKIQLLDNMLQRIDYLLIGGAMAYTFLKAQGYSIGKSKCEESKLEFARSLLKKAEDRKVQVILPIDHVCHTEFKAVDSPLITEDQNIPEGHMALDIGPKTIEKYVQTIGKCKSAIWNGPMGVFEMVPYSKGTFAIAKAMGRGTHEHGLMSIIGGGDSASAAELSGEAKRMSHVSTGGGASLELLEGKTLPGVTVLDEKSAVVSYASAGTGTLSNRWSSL
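Recombinant glycosomal PGK reaction used 1,3-bisphosphoglycerate generated in-well by GAPDH (100nM final) in 100mM TEA pH 7.6, 5mM MgCl2, 0.01% Tween-20. After 60 minutes at room temperature, ATP was read by Kinase-Glo Plus luminescence end-point.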
BLM helicase inh: qHTS Assay for Inhibitors of Bloom's syndrome helicase (BLM); 350,000 compounds, 0.2% hits; recombinant BLM DNA unwinding, fluorescence dequenching; AID 2528, 2010; Potency, µM (titrated, usually from 56.1 µM), for inactives: top-dose activity change, negative = inhibition, actives largely listed as inhibitors; RecQ-like DNA helicase BLM (Homo sapiens), P54132;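 also: plate controls were vehicle for no effect and no enzyme for full effect; nearly all actives have a fitted effect of over 35% in size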
RECQ1 inh-2: Confirmation qHTS Assay for Inhibitors of RecQ-Like Dna Helicase 1 (RECQ1) - Round 2 Cherry Picks; shares compounds with RECQ1 inh-1; recombinant RECQ1 DNA unwinding, red fluorescence; Potency, µM (top dose mostly 119 µM), for the others: at the top dose activity, negative = inhibition, actives largely listed as inhibitors; 1,100 compounds, 15% hits; AID 504841, 2011; also: % is scaled to controls: 0 for no effect and ±100 for the full control effect; nearly all actives have a fitted effect of over 50% in size
FEN1 inh-2: qHTS Assay for the Inhibitors of FEN1: Confirmatory Assay for Cherry-picked Compounds; shares compounds with FEN1 inh-1; FEN1 flap cleavage, TAMRA/BHQ2 fluorogenic DNA substrate; Potency, µM, most hits filed as inhibitors; 880 compounds, 79% hits; also: nearly all actives have a fitted effect of over 60% in size
* marks the source's active call; other numbers are inactive results; i = inactive; ? = inconclusive; . = not tested or not shown; [ ] = another dose, or the depositor's remark. Calls follow the shape of the dose curve; as a rule, active = well fitted curve in the direction sought with a large enough effect; inconclusive = small, poorly fitted or top-dose-only effect, or another doubt; inactive = no such curve, though single readings can be large; an effect the other way counts as inactive or inconclusive. Potency is read from the fitted curve at half-maximal effect.

SMILES	APEX1 inh	FEN1 inh-1	GLS inh	RECQ1 inh-1	PGK inhibitor	BLM helicase inh	FEN1 inh-2	others
COC(=O)C1C=C2c3cccc4[nH]cc(c34)CC2N(C)C1 (centres undefined)	-9%	.	.	?	.	-26%	.
C=Cc1cc(OC)c2c(c1)c(=O)oc1c2cc(OC)c2c(O)ccc(C3OC(C)C(O)C(C)(O)C3O)c21 (centres undefined)	.	1.3µM*	2%	.	-9%	.	1.7*
Cc1cc(/C=C2\C(=O)NC(=O)N(Cc3ccccc3)C2=O)c(C)n1-c1ccc(Cl)c(C(=O)O)c1	?	79µM*	10µM*	35µM*	13µM*	-3%	?
Cc1ccccc1-n1c(C)cc(/C=C2/C(=O)NC(=O)N(Cc3ccco3)C2=O)c1C	-7%	-15%	7%	-25%	.	-6%	?
CCCCC/C=C\C/C=C\C/C=C\C/C=C\CCCC(=O)NCCc1ccc(O)c(O)c1	?	.	.	-2%	.	-23%	.
N#CC(C#N)=Cc1ccc(C=C(C#N)C#N)cc1	3%	5%	1%	-18%	-4%	-18%	95*
CCCc1[nH]nc2c1C(c1cc(OC)cc(OC)c1)C(C#N)=C(N)O2 (centres undefined)	-1%	9%	70%	i	i	-1%	.
CCN1/C(=C/C=C/C2=[N+](CC)c3ccccc3C2(C)C)C(C)(C)c2ccccc21	.	.	-16%	.	?	.	67*
COc1cc(O)c(C(=O)O)c(-c2cc(O)c(O)cc2C)c1	20µM*	?	?	?	-17%	4%	.	RECQ1 inh-2=?
CCCNC(=O)c1c(N)n(Cc2ccc3c(c2)OCO3)c2nc3ccccc3nc12	-6%	-10%	20%	-7%	-4%	-9%	.
NC(=O)C(c1ccccc1)(c1ccccc1)[C@@H]1CCN(CCc2ccc3c(c2)CCO3)C1	.	.	27%	.	.	-2%	.
C[C@H]1[C@@H]2Cc3ccc(O)cc3[C@]1(C)CCN2C	.	.	54%[231 µM]	.	.	.	.
ClC(Cl)(Cl)C(Cl)(Cl)Cl	4%	.	.	-8%	.	.	.
O=C1NC(=O)N(Cc2ccccc2)C(=O)/C1=C\C=C\c1ccco1	?	?	?	?	10%	?	?
O=C1NC(=S)N(C2CC2)C(=O)/C1=C/c1ccc2c(c1)CCN2CCCCl	?	?	-3%	?	-9%	?	76*
NCC[C@H](O)C(=O)N[C@@H]1C[C@H](N)[C@@H](O[C@H]2O[C@H](CN)[C@@H](O)[C@H](O)[C@H]2N)[C@H](O[C@@H]2O[C@H](CO)[C@@H](O)[C@H]2O)[C@H]1O	-1%[21 µM]	.	.	.	.	.	.
COc1cc2c(ccc3c4cc(OC)c(OC)cc4c[n+](C)c23)cc1O	.	3.5µM*	20%	.	1%	.	2.7*
Oc1c(Br)cc(Br)cc1Br	9%	-5%	20%	-5%	-11%	-2%	.
Cc1ccc2c(C)c3ccc4ccccc4c3c[n+]2c1	.	8.9µM*	-5%	.	-2%	.	6.7*
C[C@]12CCC3C(CC[C@H]4C[C@@H](O)CC[C@]34C)C1CC[C@@H]2OC(=O)[C@H](N)CCCCN (some centres undefined)	-6%	?	5%	.	i	.	43*
C[C@]12CCC3C(CC[C@H]4C[C@H](O)CC[C@]34C)[C@@H]1CC[C@@H]2C(=O)CO (some centres undefined)	4%	.	.	i	.	.	.
Cc1ccc(N2C(=O)NC(=O)/C(=C\C=C\c3ccco3)C2=O)cc1	?	?	12%	?	-2%	-11%	.
CCOC(=O)c1ccc(N=Cc2c(O)n(-c3ccc(OC)cc3)c(=S)[nH]c2=O)cc1	-3%	?	0%	i	i	-4%	9.5*
C[C@]12CC[C@@H]3c4ccc(O)c(O)c4CC[C@H]3[C@@H]1CC[C@@H]2O	-3%	?	?	-6%	-9%	-15%	.
CN1C(=O)C(=Cc2ccc(Sc3ccccc3)o2)C(=O)N(C)C1=S	.	-18%	-12%	.	-10%	.	85*
SMILES	APEX1 inh	FEN1 inh-1	GLS inh	RECQ1 inh-1	PGK inhibitor	BLM helicase inh	FEN1 inh-2	others
COc1ccc(C=O)cc1OC	-2%	.	.	-9%	.	.	.
C=CCC1(C(C)CCC)C(=O)NC(=O)NC1=O (centres undefined)	.	.	-12%[99.4 µM]	.	.	.	.
COc1cccc(OC)c1-c1nn2c(-c3n[nH]c4c3CCC4)nnc2s1	.	?	.	.	.	.	?
COc1cc2c(cc1OC)C(c1c(O)n(CCc3ccccc3)c(=S)[nH]c1=O)NCC2 (centres undefined)	0%	-14%	11%	?	0%	-6%	.	RECQ1 inh-2=?
COc1cc(CC(C)N)cc2c1OCO2 (centres undefined)	.	.	2%[99.4 µM]	.	.	.	.
CC(C)CCNC(=O)c1c(N)n(Cc2ccc3c(c2)OCO3)c2nc3ccccc3nc12	5%	-2%	-8%	?	i	-27%	.	RECQ1 inh-2=-18%
COC1C(O)C(C)OC(OC2C(Oc3cccc4c(O)c5c(=O)oc6ccc(C)c7c(=O)oc(c34)c5c67)OC(C)C(O)C2O)C1O (centres undefined)	.	1.8µM*	4%	.	i	.	6*
CNc1ccc2nc3ccccc3[n+](C)c2c1	21µM*	?	-22%	.	-1%	18µM*	38*
C[n+]1c2ccccc2nc2ccc(NCCO)cc21	27µM*	40µM*	-17%	.	?	18µM*	43*
C=CCn1c(CSc2ccccc2[N+](=O)[O-])n[nH]c1=S	?	?	?	.	-21%	-25%	76*
Cc1ccc(OCCn2cccc2/C=C2/C(=O)NC(=O)N(Cc3ccco3)C2=O)cc1	-10%	?	-12%	?	-15%	-21%	.
C[C@H]1O[C@@H](O[C@H]2[C@@H](O)C[C@@H](O[C@H]3[C@@H](O)C[C@H](O[C@H]4CC[C@@]5(C)[C@H](CC[C@@H]6[C@@H]5CC[C@]5(C)[C@@H](C7=CC(=O)OC7)CC[C@]65O)C4)O[C@@H]3C)O[C@@H]2C)C[C@H](O)[C@@H]1O	.	18%	.	.	.	.	.

Screening data: PubChem BioAssay, National Center for Advancing Translational Sciences (NCATS)
